# Rows were chosen to be rich in hits. Some 19% of all compounds tested hit in one or more screens of this group.
# HT1080NT lethal = kills 2HG-producing HT-1080-NT fibrosarcoma cells. HT-1080-NT fibrosarcoma viability, CellTiter-Glo ATP luminescence, 48 h. 360,000 compounds, 1.6% hits. AID 686970. Potency, µM (series often up to 46.1 µM), for inactives: at the highest dose activity, negative = less viability, usual class: cytotoxic;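 also: NT is the 2HG producing partner of a matched IDH1 knockdown line; potency is read from the fitted curve at half-maximal effect; 0% = DMSO-treated cells and -100% = media-only wells without cells; nearly all actives have a fitted effect of over 55% in size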
#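 HT-1080-NT fibrosarcoma cells (2HG-overproducing), 750 cells/well in RPMI with 5% FBS, dosed after 2 h and incubated 48 h at 37C. CellTiter-Glo luminescence normalized to DMSO and no-cell wells; concentration-response curves fitted and classed.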
# IL-1B inflam inh = inflammasome signaling inhibition, IL-1 beta readout. THP-1 LPS/ATP IL-1B secretion, AlphaLISA, 16 h; active compounds read low. activity change, % at 57.5 µM. 360,000 compounds, 4.7% hits. AID 743279; in the data active = activity change below about -50%; inconclusive = mostly about -30% to -49%
#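 Secreted IL-1B measured by AlphaLISA bead assay after 16 h compound exposure of THP-1 cells; compounds (final up to 57.5 uM) added 1 h before LPS (250 ng/mL) and ATP (1.25 mM) stimulation; lower signal means less secretion.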
# TDP1 cell noCPT = qHTS for Inhibitors of human tyrosyl-DNA phosphodiesterase 1 (TDP1): qHTS in cells in absence of CPT. DT40 Tdp1-/- hTDP1 cells, no CPT, ATP luminescence, 48 h. Potency, µM (titrated, usually from 46.2 µM), for the others: at the top dose activity change, negative = growth inhibition, most hits filed as inhibitors. 420,000 compounds, 15% hits. AID 686978, 2013; also: potency is read from the fitted curve at half-maximal effect; nearly all actives have a fitted effect of over 55% in size
#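 Luminescent ATP content (CellTiter-Glo) served as the growth readout. Knockout chicken DT40 cells expressing human TDP1 were exposed to compounds without camptothecin for a minimum 48 hr at 37 °C.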
# TDP1 cell CPT = DT40-hTDP1 cell growth loss with CPT; chicken DT40 Tdp1-/-;hTDP1 cells + 20 nM CPT, ATP luminescence, 48 h; Potency, µM (titrated, usually from 46.2 µM), for inactives: at the top dose activity change, negative = growth inhibition, most hits filed as inhibitors; 420,000 compounds, 12% hits; also: potency is read from the fitted curve at half-maximal effect; nearly all actives have a fitted effect of over 55% in size
#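 Chicken DT40 Tdp1-/- cells stably complemented with human TDP1 were seeded at 400 cells/well in medium containing 20 nM camptothecin, exposed to pin-transferred compounds, and grown at 37 °C for at least 48 hr. Viability was read as ATP luminescence.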
# HT1080 IDH1KD tx = HT-1080 IDH1 knockdown cell toxicity (counter line); 360,000 compounds, 2% hits; Potency, µM (highest dose often 46.1 µM), without a hit: at the top dose activity, negative = toxicity, usual class: cytotoxic; AID 686971; HT-1080 IDH1 knockdown viability, ATP luminescence, 48 h;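 also: potency is read from the fitted curve at half-maximal effect; 0% = DMSO wells and -100% = cell-free medium wells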
#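 Cytotoxicity counter-line: IDH1KD HT-1080, 48 h, CellTiter-Glo. Curves classed by r2, magnitude and activity.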
# Starred values were filed as active, the others as inactive; ? = inconclusive; . = no result given; ! = a repeat was not active; [ ] = another dose, or the depositor's remark. Unless noted, calls follow the shape of the dose curve; as a rule, active = well fitted curve in the direction sought with a large enough effect; inconclusive = small, poorly fitted or top-dose-only effect, or another doubt; inactive = no such curve, though single readings can be large; an effect the other way counts as inactive or inconclusive. Unless noted, % is scaled to controls: 0 for no effect and ±100 for the full control effect.
SMILES,HT1080NT lethal,IL-1B inflam inh,TDP1 cell noCPT,TDP1 cell CPT,HT1080 IDH1KD tx
CC(=O)Nc1cc(C(=O)NCc2ccc(C)cc2)ccc1Sc1ccc(C)cc1,.,.,23µM*,16µM*,.
O=C(Nc1cc(S(=O)(=O)N2CCOCC2)ccc1Cl)C(=O)c1c(-c2ccccc2)cc2ccccn12,6%,-25,23µM*,21µM*,-3%
Cc1nnnn1CC(=O)Nc1cccc([N+](=O)[O-])c1,20%,3,-3%,8%,16%
COc1ccc(OC)c2[nH]c(=O)c(CCNC(=O)c3cc4ccccc4o3)cc12,0%,-22,?,15µM*,3%
CCc1nc2c(OCc3ccc(Cl)cc3Cl)cccn2c1N(C)C(=O)CC(C)C,26µM*,-53*,6.5µM*,?,?
CN(C)c1ncc2nc(-c3cn(C)c4ccccc34)c(=O)n(C[C@H]3CCCO3)c2n1,.,.,17%,4%,.
Cc1cccc(-n2c(=O)c3c(c4cc(C)ccc4n3C)n(CC(=O)N3CCCC3)c2=O)c1,.,.,2%,-6%,.
Nc1c(Cl)cc(C=O)cc1Cl,.,.,6%,15%,.
COc1ccc(N2CCN(c3nc4c(c(=O)n(C)c(=O)n4C)n3Cc3ccccc3)CC2)cc1,-17%,-10,?,23µM*,-1%
COc1ccccc1N(C)S(=O)(=O)c1ccc(C(=O)NCC(c2ccco2)N2CCCCC2)cc1 (configuration not stated),-30%,10,?,?,-17%
CCCCNC(=O)Nc1ncn[nH]1,9%,-1,-17%,-1%,14%
Cc1cc(C(=S)N2CCOCC2)c(C)n1-c1ccc(Cl)cc1,4%,-18,21µM*,21µM*,-1%
CN(C)c1ccc(NC(=O)Nc2nnc([C@H]3C[C@H](O)[C@@H](CO)O3)s2)cc1,14%,21,-3%,-3%,1%
OCC1OC(n2cnc3c(NO)ncnc32)C(O)C1O (configuration not stated),.,.,5µM*,0.89µM*,.
O=C(Cn1c(=O)oc2ccccc21)NCc1ccc(Cl)cc1,.,.,-28%,-17%,.
Cc1cc(C)nc(NNS(=O)(=O)c2ccc(F)c(Cl)c2)n1,-13%,23,?,23µM*,-4%
CC(=O)c1ccc(Nc2nc(C(N)COCc3ccccc3)cs2)cc1 (configuration not stated),-1%,-23,?,23µM*,-9%
NS(=O)(=O)c1ccc(N/N=C/c2ccccc2Br)cc1,?,-106*,-21%,-3%,?
COc1ccc(OC)c(-c2ccnc(-n3ncc(C(=O)N(C)CCc4ccccn4)c3C)n2)c1,.,.,-13%,-10%[9.04 µM],.
Cc1cc(C)c2c(c1)c1nnc(SCCN3CCOCC3)nc1n2C,-2%,-1,8.2µM*,-8%,4%
O=C(CN1CCN(C(=O)C2CCN(C(=O)/C=C/c3ccccc3)CC2)CC1)Nc1ccccc1Cl,-5%,13,18µM*,?,1%
Cn1c(=O)c2c(ncn2CC(=O)OCC(=O)c2ccc(Br)cc2)n(C)c1=O,10%,21,26µM*,16µM*,2%
O=C(Nc1ccc(Cl)c(Cl)c1)c1ccncc1,1%,0,?,-20%,-18%
COc1ccc(Cl)cc1NC(=O)c1sc2nc(C)nc(N3CCOCC3)c2c1C,10%,-9,-1%,-19%,-1%
CC1(C)CC(NC(=O)C23CCC(C)(/C(=N/O)C2)C3(C)C)CC(C)(C)N1 (configuration not stated),2%,8,9%,-3%,-11%
COc1ccc(S(=O)(=O)NCCC(=O)N2CCCN(C)CC2)cc1,24%,6,2%,3%,1%
Cc1ccc(/C=N/NC(=O)c2cccc([N+](=O)[O-])c2)o1,0%,-5,7%,14%,20%

# Screens as filed in PubChem.
